The source of these data is PubChem BioAssay AID588676 (Johns Hopkins Ion Channel Center, 2011).

About 3,900 (1.3%) of roughly 310,000 compounds were called active.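 How the source made its calls: active means calcium-response B-score plate-corrected more than 3 library SD below zero, starting fluorescence within 5 deviations, no agonist response on first addition; inactive means the rest.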 The sample as a whole holds a higher share of actives than the screen did.

The target of the test is Mas-related G-protein coupled receptor member X1 (Homo sapiens) (UniProt Q96LB2). Briefly: blockade of BAM8-22-evoked MrgX1 calcium response – HEK293 cells, Fluo-4 calcium flux, primary screen (AID 588676).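 On B-score: peak minus trough fluorescence over baseline after final BAM8-22 challenge near maximal dose.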 Particulars: Fluo-4, BAM8-22 antagonism, at 10 µM; hits give low values. On the technique in general: Calcium assays in cells follow changes in intracellular calcium, usually with a dye or a luminescent sensor.
Mas-related G-protein coupled receptor member X1 (Homo sapiens), sequence (Q96LB2 whole entry, looked up): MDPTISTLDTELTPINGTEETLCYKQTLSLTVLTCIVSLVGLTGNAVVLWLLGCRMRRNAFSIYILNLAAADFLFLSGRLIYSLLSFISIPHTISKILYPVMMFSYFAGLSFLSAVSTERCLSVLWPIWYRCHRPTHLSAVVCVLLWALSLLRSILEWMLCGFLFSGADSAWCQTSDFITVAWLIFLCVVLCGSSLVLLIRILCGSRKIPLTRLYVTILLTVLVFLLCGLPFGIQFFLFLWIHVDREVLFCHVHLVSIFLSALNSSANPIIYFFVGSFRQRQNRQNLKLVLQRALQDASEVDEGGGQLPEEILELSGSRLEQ
With `COc1cc(CCC(=O)OCC(=O)Nc2cccc(S(N)(=O)=O)c2)cc(OC)c1OC`, the B-score entry is “inactive”. The result for `Cc1cc(F)ccc1S(=O)(=O)Nc1ncnc2scc(-c3ccc(F)cc3)c12` reads “inactive”.

`COCCC(=O)Nc1ccc2c(c1)CN(C(=O)CCOC)CC2`: the B-score entry was “inactive”. The result for `O=C(NNC(=O)c1cccnc1)Nc1ccccc1` reads “inactive”; that for `Cc1ccc(S(=O)(=O)NC(=O)Nc2nc(-c3ccc(F)c(F)c3)cs2)cc1`, “inactive”; that for `CC(=O)C1=C(C)NC(=O)NC1c1ccc2c(c1)OCO2` (stereo not given), “inactive”. The result for `COc1ccc(C(=O)N2CCC(C(=O)Nc3cccc(C)c3)CC2)cc1OC` reads “inactive”. The result for `Cc1cccn2c(=O)c(/C=C3\SC(=S)N(CC(C)C)C3=O)c(NCCCOC(C)C)nc12` reads -11.6 (active); that for `Cc1cc(C)cc(NC(=S)NCc2ccc(F)cc2)c1`, “inactive”; that for `COc1ccc(Nc2nc(-c3cccnc3)nc3ccccc23)cn1`, “inactive”. `O=C(Nc1ccc(Br)cc1F)C1CC(=O)N(C2CCCCC2)C1` (stereo not given): the B-score was -6.01 (active). The result for `O=C(CCS(=O)(=O)c1cccc2nonc12)NCCc1ccccc1Cl` reads “inactive”; that for `CN(CC(=O)Nc1ccccc1Cl)C(=O)COc1cccc2c1OC(C)(C)C2`, -5.16 (active); that for `CCSc1nsc(NC(=O)Nc2ccccc2OC)n1`, “inactive”.

For the molecule `O=C(Nc1ncccc1O)c1ccc(S(=O)(=O)N2CCCCCC2)cc1`, the B-score result was “inactive”. For `CCc1cc2cc(OC)ccc2nc1SCC(=O)Nc1cc(OC)c(OC)cc1C(=O)O`, the B-score entry was “inactive”.

Consider `CCOC(=O)c1sc(NC(=O)CSc2nnc(-c3ccco3)o2)c(C(=O)OCC)c1C`, for which the B-score result was “inactive”. `NS(=O)(=O)c1ccccc1NC(=O)c1c(O)c2ccccc2[nH]c1=O`: the B-score entry is “inactive”.

As to `Cc1ccc(S(=O)(=O)C(C#N)c2nc3ccccc3nc2N2CCCC2)cc1C` (stereo not given), the B-score was -6.25 (active). The result for `CCn1c(SCC(=O)NC2CC2)nnc1-c1ccccc1OC` reads “inactive”; that for `O=C(CSc1nncn1-c1cccnc1)N1CCOCC1`, -5.04 (active).

`CCOCCCN1C(=O)C2C(C(=O)Nc3ccc(OCC)cc3)C3C=CC2(O3)C1C(=O)NC1CCCCC1` (stereo not given): the B-score entry was “inactive”. For `O=C(CN1CCCCCC1)Nc1c(Cl)cc(Cl)cc1Cl`, the B-score result is “inactive”. `CCOC(=O)c1nn(-c2cccc(C)c2)cc1C(=O)c1ccccc1`: the B-score entry is “inactive”. The result for `C=CC[n+]1c(-c2ccc(C)cc2)csc1NNC(=O)Nc1ccccc1` reads “inactive”; that for `Cc1c(Cl)cccc1NC(=O)NCCCN1CCCC1=O`, “inactive”; that for `Cc1cc(C)cc(NC(=O)C2CCN(c3nc(C)cc(C)n3)CC2)c1`, “inactive”. For the molecule `C=CCOc1cccc(CNCc2cccnc2)c1`, the B-score entry was “inactive”. The result for `CC1(C)Cc2cccc(OCC(N)=O)c2O1` reads “inactive”; that for `CCc1nn(-c2cc(Oc3cccc4ccccc34)nc(-c3ccccc3)n2)c(N)c1C#N`, “inactive”; that for `Cc1nc(N2CCN(c3ccccn3)CC2)c2c(C)c(C(=O)Nc3ccc(F)c(Cl)c3)sc2n1`, -5.65 (active). Consider `O=C(Nc1nnc(-c2ccccc2F)s1)c1ccccc1F`, for which the B-score result was “inactive”. Consider `CCOC(=O)C1CCN(C(=O)COC(=O)C2CCN(S(=O)(=O)c3ccc4c(c3)OCCO4)CC2)CC1`, for which the B-score entry was “inactive”.

In the case of `CCOC(=O)C1CN(S(=O)(=O)c2ccc(OC)cc2)c2cc(Cl)ccc2O1` (stereo not given), the B-score entry is “inactive”. For the molecule `Cc1ccc(SCc2cc(=O)[nH]c(N3CCCCC3)n2)cc1`, the B-score entry is “inactive”. The result for `CCc1[nH]nc(C(=O)N2CCCC(CO)(Cc3ccc(F)cc3F)C2)c1C` (stereo not given) reads “inactive”; that for `N#Cc1cccc(CN2CCC(=O)N([C@H](CO)c3ccccc3)CC2)c1`, “inactive”; that for `COc1ccc(NS(=O)(=O)c2ccc(NC(=O)c3ccc(N(C)S(C)(=O)=O)cc3)cc2)cc1`, “inactive”.

`CC(CCc1ccccc1)NC(=O)c1cnc(Cl)c(Cl)c1` (stereo not given): the B-score result was “inactive”. The result for `CC(NCc1cccs1)C(=O)Nc1cc(Cl)cc(Cl)c1` (stereo not given) reads “inactive”; that for `COc1ccc(C(=S)Nc2ccccc2)cc1`, “inactive”. Take `Cc1nnc(CN(C)Cc2cn[nH]c2-c2ccc(-c3ccccc3)cc2)o1`: the B-score result was “inactive”. The result for `Cc1ccc(S(=O)(=O)N2[C@@H](c3cccc(Cl)c3)C(C(=O)O)=CC[C@H]2c2ccc(Cl)c(Cl)c2)cc1` reads -6.18 (active); that for `O=C(Nc1ccc(Br)cc1)c1cc(S(=O)(=O)Nc2ccccn2)ccc1Cl`, “inactive”. Regarding `Cc1ccccc1OCC(=O)NNC(=O)c1cc(S(=O)(=O)N(C)C)ccc1N1CCCC1`, the B-score was -7.66 (active). The result for `NC(=O)c1ccccc1N=Cc1ccc2ccccc2c1` reads “inactive”; that for `Cn1cccc1Cc1nnc(SCC(=O)NCc2ccc3c(c2)OCO3)n1CCc1ccccc1`, “inactive”; that for `COc1ccc(-c2[nH]nc(-c3ccccc3)c2-c2nc3ccccc3[nH]2)cc1`, “inactive”. As to `Cc1cc(Br)ccc1NC(=O)c1cnc(N2CCN(c3ccccn3)CC2)c2ccccc12`, the B-score is -5.72 (active). As for `CCOC(=O)C(Sc1ncc(C#N)c(N)n1)C(C)C` (stereo not given), the B-score entry was “inactive”.

In the case of `COCCOC(=O)C1=C(C)NC(=O)NC1c1cc2c(cc1Br)OCO2` (stereo not given), the B-score result was “inactive”.

In the case of `CN(C)S(=O)(=O)c1cccc(NC(=S)NCc2ccc3c(c2)OCO3)c1`, the B-score result is “inactive”.

Take `CCc1nn(CC(=O)N2CCN(c3cc(C)ccc3C)CC2)c(=O)c2cc3occc3n12`: the B-score entry is “inactive”. The result for `CCOC(=O)C1C(c2ccc(Cl)cc2)NC(=S)NC1(O)C(F)(F)F` (stereo not given) reads “inactive”; that for `CCCCN(C(=O)CCNC(=O)NC12CC3CC(CC(C3)C1)C2)c1c(N)n(CCCC)c(=O)[nH]c1=O`, “inactive”; that for `O=C(NC1CCCC1)C(c1ccc(Cl)cc1)N(C(=O)c1csnn1)C1CC1` (stereo not given), “inactive”.

Take `CC(C)CNC(=S)NC(=O)c1ccc(Cl)cc1`: the B-score result is “inactive”. `COc1ccc(C(=O)N(Cc2ccc(N(C)C)cc2)C2CCS(=O)(=O)C2)cc1` (stereo not given): the B-score result is “inactive”. The result for `S=C(NCc1ccco1)Nc1ccc2c(c1)OCCO2` reads “inactive”; that for `CC(C)(C)n1nc2c(c1NC(=O)c1ccc(S(=O)(=O)N3CCCC3)cc1)CS(=O)C2` (stereo not given), -5.73 (active); that for `Fc1ccccc1Cc1ccc(Cl)nn1`, “inactive”. In the case of `CCOc1ccc(C(=O)Nc2ccc(S(=O)(=O)Nc3cc(C)on3)cc2)cc1`, the B-score entry was “inactive”. The result for `COCCCNC(=O)C1CCN(c2ccc(N3CCOCC3)nn2)CC1` reads -6.39 (active). With `COc1cc(CCC(=O)N2CCN(c3ccccc3Cl)CC2)cc(OC)c1OC`, the B-score entry was “inactive”. `CN(C)CCNC(=O)Cc1ccc([N+](=O)[O-])cc1`: the B-score was -6.37 (active). The result for `CCOc1ccc(-n2cnc3c(=O)[nH]c(N)nc32)cc1` reads “inactive”. For the molecule `Cn1cnnc1SCC(=O)NNC(=O)COc1ccc(Br)cc1`, the B-score result is “inactive”.

Take `Cc1cc(C(=O)NC2CCCc3c2cnn3-c2cccc(C)c2C)c(C)o1` (stereo not given): the B-score result is “inactive”. The result for `CCOC(=O)c1nnn2c1nc(N1CCN(c3ccccc3)CC1)c1ccccc12` reads “inactive”; that for `CN(C)CCc1c[nH]c2ccc(Cn3cncn3)cc12`, “inactive”. The result for `CCN(CC)c1ccc(NC(=O)CN2CCN(c3ccccn3)CC2)cc1` reads “inactive”. The result for `Cc1ccccc1N1CC(C(=O)Nc2ccc(S(=O)(=O)N3CCCC3)cc2)CC1=O` (stereo not given) reads “inactive”. `Cc1ccc2cc(/C=N/Nc3ccc(C(=O)O)cc3)c(Cl)nc2c1`: the B-score is -14.6 (active). Take `COc1ccc(-c2cc(C(F)(F)F)nc(S(C)(=O)=O)n2)cc1OC`: the B-score result was “inactive”. The result for `Cc1nn(-c2ccccc2)c2c1C(c1ccc(F)cc1)C(C#N)=C(N)O2` (stereo not given) reads -13.4 (active); that for `COc1ccc(C2(O)C(=O)Nc3ccccc32)cc1` (stereo not given), “inactive”. Turning to `CN(c1cccc(NC(=O)Nc2ccc(Cl)cc2)c1)S(C)(=O)=O`, the B-score is -8.9 (active). The result for `CCn1c(COc2cccc(OC)c2)nnc1SCC(=O)N1CCOCC1` reads “inactive”. The result for `O=C(COC(=O)c1cnccn1)Nc1cccc2ccccc12` reads “inactive”.

`O=C(C[C@H]1C(=O)N(c2ccc(F)c(F)c2)C[C@@H]1Cc1ccccc1)Nc1ccccc1`: the B-score result is “inactive”. The result for `O=C(NN1C(=O)C2C3C=CC(C3)C2C1=O)c1ccco1` (stereo not given) reads -9.57 (active); that for `CCS(=O)(=O)c1ccc2oc(SCC(=O)N3c4ccccc4CC3C)nc2c1` (stereo not given), “inactive”; that for `Clc1ccc(CSc2nnc3c(n2)[nH]c2ccccc23)cc1`, “inactive”. Consider `O=C(COC(=O)Cn1cnc2ccccc21)Nc1cccc2c1C(=O)c1ccccc1C2=O`, for which the B-score entry is “inactive”.

As for `Clc1ccc(Nc2ccc3ccccc3n2)cc1`, the B-score result was “inactive”.

Take `CC(C)Oc1ccc(C(CC(=O)N2CCOCC2)C(C)C)cc1` (stereo not given): the B-score result is “inactive”.

Consider `C=CCNC(=O)c1sc(SC)cc1-c1ccc(Cl)cc1`, for which the B-score result was “inactive”. `Cc1cc(NC(=O)CSC2=NS(=O)(=O)c3cc(Cl)ccc3N2)no1`: the B-score result is “inactive”. Regarding `Cc1ccc2cc3cc(C(=O)N4CCCCCC4)oc3nc2c1`, the B-score entry is “inactive”.

On to `CCCCCCn1c(CN2CCCC(C)C2)nc2c1c(=O)n(C)c(=O)n2C` (stereo not given), for which the B-score entry is “inactive”. The result for `COC(=O)[C@@H]1CC[C@H](C)[C@@H](c2ccc(C)cc2)N1C(=O)c1ccc(/C=N/O[C@H](C)c2cn([C@@H]3COC[C@H]3O)nn2)cc1` reads “inactive”; that for `O=C(C1CCN(S(=O)(=O)c2cnc[nH]2)CC1)N1CCN(Cc2ccc3c(c2)OCO3)CC1`, -6 (active); that for `COc1ccccc1OCCNc1cc(N2CCOCC2)ccc1[N+](=O)[O-]`, “inactive”. Regarding `O=C(Nc1ccc(Cl)cc1)Nc1ccc(Oc2cccnc2)nc1`, the B-score is -7.03 (active). The result for `O=C(COc1ccccc1F)NC1CC1` reads “inactive”; that for `CCOC(=O)CNC(=O)CSc1nnc(COc2ccc(Cl)cc2)n1CC`, “inactive”; that for `CC1CCC2CCCCC2N1C(=O)c1cc([N+](=O)[O-])cc([N+](=O)[O-])c1` (stereo not given), “inactive”.

Consider `O=C(Cn1c(-c2cncs2)nc2ccccc21)NC1CCCC1`, for which the B-score was -5 (active). The result for `COc1ccc2c(c1)C(=O)Nc1cc(Cl)ccc1N2` reads “inactive”; that for `Cc1cccc(N2C(=O)c3ccc(C(=O)Nc4cccc(C(=O)O)c4)cc3C2=O)c1`, “inactive”; that for `O=C(NC(=S)N1CCc2ccccc21)c1ccco1`, “inactive”. For `CCn1cc(C(=O)NCCCN2CCCCCC2)c(=O)c2cc(S(=O)(=O)N3CCc4ccccc4C3)ccc21`, the B-score entry is “inactive”. For `CN(C)N1C(N)=C(C#N)C(c2ccc(Br)cc2)C2=C1CCCC2=O` (stereo not given), the B-score result was “inactive”. `O=C(NCCCN1CCOCC1)c1ccc([N+](=O)[O-])cc1[N+](=O)[O-]`: the B-score entry is “inactive”.

Take `Cc1nnc(SCC(=O)Nc2ccc(S(=O)(=O)Nc3ccc(Cl)nn3)cc2)s1`: the B-score entry is “inactive”.
